Screens (PubChem)
An excerpt weighted towards active compounds, which were near 2.4% of everything screened.
ANO1 activ – activators or potentiators of mouse TMEM16A chloride channel | Q8BHY3 | HEK293 TMEM16A/YFP-H148Q/I152L, iodide quench fluorescence; active compounds read low | B-score at 10 µM | actives 0.3% (n = 340,000) | AID 623877;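 active means fluorescence-ratio B-score plate-corrected deviation score at least 3 library SD below zero, with starting fluorescence score within 5 deviations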;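 further: channel opened by trigger with iodide after compound preincubation; score built on the fluorescence ratio of max minus min over baseline; more negative score means more quench and so TMEM16A activation or potentiation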
Cardiac RTF inh – cardiac RTF calcium desensitization | AID 493244 | actives 0.12% (n = 340,000) | IANBD-labeled cardiac RTF, Ca2+ fluorescence | inhibition, % at 7.15 µM | P19429+P45379;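 active means inhibition above the mean inhibition of all tested compounds plus 3 SD, cut at about 17% in these data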;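 further: assay run at fixed EC70 calcium of 1.6 mM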
cardiac RTF act – cardiac RTF calcium sensitization; IANBD-labeled TnC RTF fluorescence at EC20 calcium; 0% EC20 calcium, 100% full calcium; activation, % at 7.2 µM; actives 0.24% (n = 340,000); AID 493008;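 active means activation above the mean over all tested compounds plus 3 SD, cut at about 30% in these data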;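 further: rise in fluorescence read as greater calcium sensitivity of cardiac thin filaments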
CRFR2-BP ag – agonists of human CRF-binding protein/CRF-R2 receptor complex | AID 588473 | actives 0.46% (n = 350,000) | HEK293 CRF-R2/CRF-BP, calcium dye fluorescence (FLIPR); percent of saturating CRF peptide response | activation, % at 13.2 µM;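 active means activation of at least 50%, plus an integration ratio under a set limit after plate pattern correction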
CRFR2-BP antag – CRF-BP/CRF-R2 complex antagonism. HEK293 CRF-R2/CRF-BP, CRF-induced calcium fluorescence. actives 0.59% (n = 350,000). inhibition, % at 11.8 µM;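 active means inhibition of the ligand-induced calcium signal above about 50% at the single tested concentration, limit read from the data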
TMEM16A inh – mouse TMEM16A channel inhibition, primary screen. Q8BHY3. HEK293 TMEM16A/YFP iodide influx fluorescence, ionomycin. normalized B-score (activity score, 25-100; higher = stronger inhibition) at 10 µM. actives 1.2% (n = 310,000);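 active means ratio plate-corrected score three or more library SD toward inhibition, starting fluorescence score within five deviations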;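 further: score derived from kinetic fluorescence span divided by baseline fluorescence per well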
Hits are given with their value; 0 = inactive; - = not tested or not shown; + = active, no number.

SMILES	ANO1 activ	Cardiac RTF inh	cardiac RTF act	CRFR2-BP ag	CRFR2-BP antag	TMEM16A inh
CC1CCN(c2ccc3c(c2)S(=O)(=O)c2cccc(C(=O)NCc4cccc(F)c4)c2C3=O)CC1	0	0	164	92	0	-
CCN(CC(=O)Nc1c(F)cccc1F)C(=O)c1ccc2c(c1)OCO2	0	0	0	0	0	-
Cc1ccc(SC/C(O)=C(\C#N)c2nc3ccccc3s2)cc1	0	0	0	0	0	25
COc1ccc(S(=O)(=O)N2CCC(C(=O)N3CCc4ccccc4C3)CC2)cc1	-12.1	0	0	0	0	0
Cc1cc(C)c2c(CC(=O)Nc3nccs3)coc2c1	0	0	0	0	99	0
C=CCn1c(Oc2ccccc2)nc2c1c(=O)n(C)c(=O)n2C	0	0	0	106	0	0
CC(C)c1ccc(OCC(=O)NNC(=S)NC(=O)c2ccco2)c(Br)c1	0	0	0	0	0	0
CSCC[C@H](NC(=O)c1ccc2c(c1)OCO2)c1nnc2ccccn12	0	0	0	0	0	0
CC(C)(C)c1ccc(OCC(=O)NNC(=S)NC(=O)c2ccco2)c(Br)c1	-9	0	0	0	0	25
N/C(=N\OC(=O)c1ccc(Cl)cc1Cl)c1ccncc1	0	0	0	0	0	0
CCN(CCNC(=O)C1CCN(Cc2nc(-c3ccc(Cl)cc3)oc2C)CC1)c1ccccc1	0	0	0	0	0	100
CC(C)Cn1c(N)c(C(=O)COC(=O)c2ccc(F)cc2)c(=O)n(C)c1=O	0	0	0	0	0	0
COc1ccc(CN2C(=O)NC(C)(c3ccc(C)cc3)C2=O)cc1F (stereo not drawn)	0	0	0	0	0	0
C[C@@H]1CC=C[C@@H]2[C@H]1C(=O)N(Cc1ccccc1)[C@H]2c1ccccc1Br	0	0	0	0	0	-
CCN1/C(=C/c2ccc3cc(C)ccc3[n+]2CC)Sc2ccc3sccc3c21	0	0	36	0	0	0
COc1cccc(/C=C2\Oc3cc(OCC(=O)N4CCCCC4)ccc3C2=O)c1OC	0	0	0	0	0	0
COCOc1ccc(/C=C/C(=O)c2c(OCOC)cc(OCOC)c(CC=C(C)C)c2O)cc1OCOC	-	-	-	0	0	0
CS(=O)(=O)N(CCc1ccccc1)CC(=O)Nc1ccc(OCc2ccccc2)cc1	-19.9	0	0	0	0	0
Cc1cccc(OCC(O)Cn2c(N3CCCCC3)nc3c2c(=O)n(C)c(=O)n3C)c1 (stereo not drawn)	0	0	0	0	0	0
Cc1ccccc1C(=O)N1CCc2cc(-c3csc(NC(=O)CN4CCCC4)n3)ccc21	0	0	0	0	0	25
CCc1ccc([C@@H]2CC=C(C(=O)O)[C@H](c3ccc(C(C)(C)C)cc3)N2S(=O)(=O)c2ccc(C)cc2)cc1	-	0	0	0	50	-
Cc1ccc(S(=O)(=O)c2c[nH]c3cc4c(cc3c2=O)OCO4)cc1	-	-	-	-	-	0
O=C(NNC(=O)c1ccc(-c2ccccc2)cc1)Nc1ccc(F)cc1F	0	0	0	0	0	0
CCCCNc1ccc2c3c(cccc13)C(=O)N(CCCC)C2=O	0	0	+	194.5	0	-
CC(=O)Nc1cccc(NC(=O)CN2c3cccc4cccc(c34)S2(=O)=O)c1	0	0	0	0	0	-
SMILES	ANO1 activ	Cardiac RTF inh	cardiac RTF act	CRFR2-BP ag	CRFR2-BP antag	TMEM16A inh
O=C1CSc2ccc(C(=O)Nc3cccc(S(=O)(=O)Nc4ccc(Br)cc4)c3)cc2N1	0	0	0	0	0	0
O=C(COC(=O)C1CCCN1C(=O)c1cccs1)c1ccccc1 (stereo not drawn)	-14	0	0	0	0	0
CS(=O)(=O)N(CC(=O)N1CCOCC1)c1ccccc1	0	0	0	0	0	0
CC(=O)c1ccc(NC(=O)CSc2ccc(-c3ccc4c(c3)OCO4)nn2)cc1	0	0	0	0	122	0
Cc1cc(C)cc(NC(=O)N2CCN(C/C=C/c3ccccc3)CC2)c1	0	0	0	0	0	0
Cc1ccc(S(=O)(=O)N2[C@@H](c3ccccc3F)C(C(=O)O)=CC[C@H]2c2ccc(C(C)C)cc2)cc1	0	0	0	0	0	100
CCCC(=O)NC(=S)Nc1ccc(S(=O)(=O)Nc2ccc(OCC)cc2)cc1	0	0	0	55	0	0
